Data: PubChem BioAssay AID1159580 (chemical genetic matrix, 2015)
The campaign covered roughly 5,500 compounds. About 2,000 (36%) were called active. Roughly 18% stayed inconclusive and do not appear here. Rule as the data show it: active = normalized growth mostly below about 0.91 (no sharp cut-off); inconclusive = no clear call, values can overlap the other calls; inactive = mostly above about 0.92. The list shows a part of the results.

Test: chemical genetic growth profiling, strain panel (AID 1159580);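 also: tested at 20 µM; growth read once vehicle control cultures reached saturation at 30 °C; 1 = growth at the plate median or of vehicle wells; lower values mean less growth of the strain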
Settings: growth OD

Measured: normalized growth

OC(Cn1cncn1)(Cn1cncn1)c1ccc(F)cc1F
active: S. cerevisiae deletion strains, locus YLR039C, strain RIC1, active compounds read low 0.635 | S. cerevisiae deletion strains, locus YLR262C, strain YPT6 (second series), active compounds read low 0.465 | S. cerevisiae deletion strains, locus YPL106C, strain sse1, active compounds read low 0.341
inactive: S. cerevisiae deletion strains, locus YJL187C, strain SWE1, active compounds read low 1 | S. cerevisiae deletion strains, locus YJR043C, strain POL32, active compounds read low 0.988 | S. cerevisiae deletion strains, locus YJR075W, strain HOC1, active compounds read low 1.01 | S. cerevisiae deletion strains, locus YKL009W, strain mrt4, active compounds read low 0.994 | S. cerevisiae deletion strains, locus YKL068W, active compounds read low 0.996 | S. cerevisiae deletion strains, locus YKL085W, strain MDH1 (second series), active compounds read low 0.985 | S. cerevisiae deletion strains, locus YKL085W, strain MDH1, active compounds read low 0.985 | S. cerevisiae deletion strains, locus YKL160W, strain elf1, active compounds read low 0.992 | S. cerevisiae deletion strains, locus YKL190W, strain CNB1, active compounds read low 0.997 | S. cerevisiae deletion strains, locus YKR001C, strain vps1, active compounds read low 1.05 | S. cerevisiae deletion strains, locus YKR026C, strain gcn3, active compounds read low 0.999 | S. cerevisiae deletion strains, locus YKR091W, strain srl3, active compounds read low 1.01 | S. cerevisiae deletion strains, locus YLL001W, strain dnm1, active compounds read low 1.01 | S. cerevisiae deletion strains, locus YLL026W, active compounds read low 0.999 | S. cerevisiae deletion strains, locus YLL041C, strain sdh2, active compounds read low 1.01 | S. cerevisiae deletion strains, locus YLR027C, strain aat2, active compounds read low 1 | S. cerevisiae deletion strains, locus YLR058C, strain SHM2, active compounds read low 1 | S. cerevisiae deletion strains, locus YLR102C, strain apc9, active compounds read low 1 | S. cerevisiae deletion strains, locus YLR221C, strain rsa3, active compounds read low 0.996 | S. cerevisiae deletion strains, locus YLR258W, strain gsy2, active compounds read low 1 | S. cerevisiae deletion strains, locus YLR262C, strain YPT6, active compounds read low 0.634 | S. cerevisiae deletion strains, locus YLR268W, strain sec22, active compounds read low 0.969 | S. cerevisiae deletion strains, locus YLR320W, strain mms22, active compounds read low 0.956 | S. cerevisiae deletion strains, locus YLR330W, strain CHS5, active compounds read low 0.99 | S. cerevisiae deletion strains, locus YLR342W, strain FKS1 (second series), active compounds read low 1 | S. cerevisiae deletion strains, locus YLR342W, strain FKS1, active compounds read low 1.01 | S. cerevisiae deletion strains, locus YLR357W, strain rsc2, active compounds read low 1.02 | S. cerevisiae deletion strains, locus YLR370C, strain arc18, active compounds read low 1 | S. cerevisiae deletion strains, locus YLR371W, strain rom2, active compounds read low 1 | S. cerevisiae deletion strains, locus YLR384C, strain iki3, active compounds read low 1 | S. cerevisiae deletion strains, locus YLR418C, strain cdc73, active compounds read low 1.01 | S. cerevisiae deletion strains, locus YML016C, strain PPZ1, active compounds read low 0.998 | S. cerevisiae deletion strains, locus YML032C, strain rad52, active compounds read low 0.995 | S. cerevisiae deletion strains, locus YML120C, strain ndi1, active compounds read low 1 | S. cerevisiae deletion strains, locus YML124C, strain tub3, active compounds read low 1 | S. cerevisiae deletion strains, locus YMR058W, strain fet3, active compounds read low 0.987 | S. cerevisiae deletion strains, locus YMR078C, strain ctf18, active compounds read low 0.992 | S. cerevisiae deletion strains, locus YMR125W, strain sto1, active compounds read low 1.03 | S. cerevisiae deletion strains, locus YMR129W, active compounds read low 1.01 | S. cerevisiae deletion strains, locus YMR205C, strain PFK2, active compounds read low 0.988 | S. cerevisiae deletion strains, locus YMR223W, strain ubp8, active compounds read low 0.98 | S. cerevisiae deletion strains, locus YMR231W, strain pep5, active compounds read low 0.943 | S. cerevisiae deletion strains, locus YMR263W, strain SAP30, active compounds read low 0.988 | S. cerevisiae deletion strains, locus YMR307W, strain GAS1, active compounds read low 1.25 | S. cerevisiae deletion strains, locus YNL067W, strain RPL9B, active compounds read low 1.03 | S. cerevisiae deletion strains, locus YNL071W, strain lat1, active compounds read low 1 | S. cerevisiae deletion strains, locus YNL128W, strain TEP1, active compounds read low 0.965 | S. cerevisiae deletion strains, locus YNL209W, strain ssb2, active compounds read low 1.01 | S. cerevisiae deletion strains, locus YNL233W, strain BNI4, active compounds read low 1.01 | S. cerevisiae deletion strains, locus YNL248C, strain rpa49, active compounds read low 0.994 | S. cerevisiae deletion strains, locus YNL250W, strain rad50, active compounds read low 0.976 | S. cerevisiae deletion strains, locus YNL271C, strain bni1, active compounds read low 0.98 | S. cerevisiae deletion strains, locus YNL298W, strain CLA4, active compounds read low 0.958 | S. cerevisiae deletion strains, locus YNL307C, strain MCK1, active compounds read low 1.01 | S. cerevisiae deletion strains, locus YNL322C, strain KRE1 (second series), active compounds read low 0.996 | S. cerevisiae deletion strains, locus YNR049C, strain mso1, active compounds read low 1.01 | S. cerevisiae deletion strains, locus YNR052C, strain pop2, active compounds read low 0.979 | S. cerevisiae deletion strains, locus YOL006C, strain TOP1, active compounds read low 0.971 | S. cerevisiae deletion strains, locus YOL012C, strain htz1 1.07 | S. cerevisiae deletion strains, locus YOL147C, strain pex11, active compounds read low 1.01 | S. cerevisiae deletion strains, locus YOR001W, strain rrp6, active compounds read low 0.994 | S. cerevisiae deletion strains, locus YOR061W, strain CKA2, active compounds read low 1 | S. cerevisiae deletion strains, locus YOR069W, strain VPS5, active compounds read low 0.992 | S. cerevisiae deletion strains, locus YOR070C, strain gyp1, active compounds read low 0.998 | S. cerevisiae deletion strains, locus YOR080W, strain dia2, active compounds read low 0.987 | S. cerevisiae deletion strains, locus YOR083W, strain WHI5, active compounds read low 0.997 | S. cerevisiae deletion strains, locus YOR106W, strain vam3, active compounds read low 0.964 | S. cerevisiae deletion strains, locus YOR136W, strain idh2, active compounds read low 0.979 | S. cerevisiae deletion strains, locus YOR144C, strain elg1, active compounds read low 1 | S. cerevisiae deletion strains, locus YOR184W, strain ser1, active compounds read low 0.964 | S. cerevisiae deletion strains, locus YOR265W, strain rbl2, active compounds read low 1 | S. cerevisiae deletion strains, locus YOR270C, strain vph1, active compounds read low 0.977 | S. cerevisiae deletion strains, locus YOR290C, strain snf2, active compounds read low 1.01 | S. cerevisiae deletion strains, locus YOR316C, strain cot1, active compounds read low 0.991 | S. cerevisiae deletion strains, locus YPL051W, strain arl3, active compounds read low 0.995 | S. cerevisiae deletion strains, locus YPL078C, strain atp4, active compounds read low 0.992 | S. cerevisiae deletion strains, locus YPL240C, strain hsp82, active compounds read low 0.998 | S. cerevisiae deletion strains, locus YPL241C, strain CIN2, active compounds read low 0.997 | S. cerevisiae deletion strains, locus YPR119W, strain clb2, active compounds read low 0.988 | S. cerevisiae deletion strains, locus YPR141C, strain kar3, active compounds read low 0.989 | S. cerevisiae deletion strains, locus YPR163C, strain tif3, active compounds read low 0.995 | S. cerevisiae deletion strains, locus YPR167C, strain met16, active compounds read low 0.98 | S. cerevisiae deletion strains, strain wtn01, active compounds read low 0.981 | S. cerevisiae strains, strain wild type, active compounds read low 1
